Assay results taken from PubChem BioAssay AID894 (National Center for Advancing Translational Sciences (NCATS), 2007).
The whole screen tested about 150,000 compounds, of which about 6,500 (4.3%) were called active. About 12% were inconclusive and are not listed. Many of the other results were omitted from the sample, so actives are more common in it than they were. Unmarked numbers belong to inactive results. Calls come from the whole dose curve; as a rule, active = well fitted inhibition curve with a large enough effect (not every such curve was filed as active); inconclusive = small, poorly fitted or top-dose-only effect, or another doubt; inactive = no such curve, though single readings can be large or run the other way.

Molecular target: 15-hydroxyprostaglandin dehydrogenase [NAD(+)] (Homo sapiens) (UniProt P15428)
Sequence (P15428 whole entry, looked up): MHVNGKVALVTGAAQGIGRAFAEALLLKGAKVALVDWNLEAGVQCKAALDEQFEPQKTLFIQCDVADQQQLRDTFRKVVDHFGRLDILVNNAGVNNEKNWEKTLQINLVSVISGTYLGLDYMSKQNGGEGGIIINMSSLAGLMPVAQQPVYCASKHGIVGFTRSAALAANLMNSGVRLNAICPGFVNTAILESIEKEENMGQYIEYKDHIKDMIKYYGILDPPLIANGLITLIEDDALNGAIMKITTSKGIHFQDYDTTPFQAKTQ
Experiment: qHTS Assay for Inhibitors of HPGD (15-Hydroxyprostaglandin Dehydrogenase)
Details: purified HPGD, NADH fluorescence kinetic, PGE2 substrate; activity change, negative = inhibition: hits give low values
Procedure, shortened: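 20 nM HPGD preincubated 15 min at room temperature with compound in 50 mM Tris-HCl pH 8, 0.01% Tween 20. Started with 1 mM NAD+ and 30 uM prostaglandin E2; NADH fluorescence (360/450 nm) read 5 times over 30-s intervals, last minus first.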
% is set by controls: 0 for no effect and ±100 for the full control effect; potency is the fitted concentration of half-maximal effect.

Row | Structure (SMILES) | activity change, negative = inhibition | Potency
1 | CCn1c(=O)cc(SCC(=O)NCc2ccc3c(c2)OCO3)c2ccccc21 | -4.58% | 
2 | COc1ccc(N2CCN(Cc3cc(=O)oc4ccc5ccccc5c34)CC2)cc1 | -9.86% | 
3 | O=C(CCCCCNC(=O)c1ccccc1)N/N=C/c1ccccc1 | -2.21% | 
4 | COc1ccc(OC(C)C(=O)NCCc2nc3ccccc3[nH]2)cc1 (configuration not stated) | -0.239% | 
5 | O=C(Nc1nnc(SCc2ccccc2)s1)c1ccco1 | -28% | 
6 | O=C1c2ccccc2C(O)N1Cc1ccccc1 (configuration not stated) | -28.7% | 
7 | Cc1ccccc1NC(=S)N(CCCN1CCOCC1)Cc1cccs1 | 8.96% | 
8 | O=C(NCCN1CCOCC1)c1ccc2c(c1)ncn2C1CCCC1 | -2.32% | 
9 | CCCCCn1c(SCCC(C)C)nc2c1c(=O)[nH]c(=O)n2C |  | 20 µM (active)
10 | Cc1cc(SCC(=O)NCCN2C(=O)CSC2=O)nc2ccccc12 | -24.5% | 
11 | Cc1c(Br)c([N+](=O)[O-])nn1CC(=O)Nc1sc2c(c1C(=O)OC(C)C)CCC(C)C2 (configuration not stated) | -1.95% | 
12 | C=CCOc1ccc(/C=N/n2cncn2)cc1OC | -24.2% | 
13 | Cn1nnc(NC(=O)CSc2ncn[nH]2)n1 | -3.42% | 
14 | COC(=O)/C=C\C(=O)Nc1cccc([N+](=O)[O-])c1 |  | 3.16 µM (active)
15 | CN(C)c1ccc(/C=N\S(=O)(=O)c2ccccc2)cc1 | -10.7% | 
16 | O=C(Nc1ccccc1)c1ccc2c(c1)OCO2 | -29.6% | 
17 | COc1ccc(-c2nc3c(c4c2C[C@H](c2ccccc2)OC4)CN(S(=O)(=O)c2c(C)noc2C)CC3)c(C)c1 | -1.95% | 
18 | CCOC(=O)c1sc(NC(=O)CSc2ncccn2)c(C#N)c1C | -17.5% | 
19 | CCn1nc(C)c(/C=N/NC(=O)Cc2ccc(Cl)cc2)c1C | -9.17% | 
20 | O=C(CCl)NNc1cccc(Cl)n1 |  | 28.2 µM (active)
21 | Cc1ccc(Cl)cc1-c1ccc(/C=N/n2cnnc2)o1 | -18.9% | 

Row | Structure (SMILES) | activity change, negative = inhibition | Potency
22 | Cc1c(O)c(Br)c(C)c(O)c1Br (tested in a mixture with another compound) |  | 0.891 µM (active)
23 | O=C(COc1ccc(/C=N/NC(=O)c2ccc(O)cc2)cc1)Nc1ccc([N+](=O)[O-])cc1 | -5.7% | 
24 | CN1CCC(=NNC(=O)c2ccc(N(Cc3ccc(Cl)cc3)S(C)(=O)=O)cc2)CC1 | -8.83% | 
25 | O=C(Nc1ccccc1)c1cccnc1Nc1ccccc1 | -10.1% | 
26 | COCCn1c(=S)[nH]c2cc(C(=O)NCCc3ccc(OC)c(OC)c3)ccc2c1=O | -4.68% | 
27 | N#Cc1c(NC(=O)c2ccc(N3CCOCC3)c([N+](=O)[O-])c2)sc2c1CCCC2 | -10.9% | 
28 | Cc1cc(Br)ccc1SCC(=O)OCC(=O)NCc1ccc2c(c1)OCO2 |  | 25.1 µM (active)
29 | O=C(O)c1ccc(N=NN2CCOCC2)cc1 | -13.6% | 
30 | CC1CCc2sc(C(=O)N/N=C/C3CCCCC3)cc2C1 (configuration not stated) | -7.97% | 
31 | Cc1sc2ncnc(Sc3nc4ccccc4s3)c2c1C | -10.4% | 
32 | COCC(C)n1c(C)cc(C(=O)CSc2cc(C)c3ccccc3n2)c1C (configuration not stated) | -10.7% | 
33 | O=C(CC(=O)N/N=C\c1cccc(Cl)c1Cl)NCc1ccccc1 | -9.68% | 
34 | O=C(COC(=O)c1c2c(nc3ccccc13)/C(=C\c1cccs1)CCC2)Nc1ccccc1Cl | -25.4% | 
35 | CCOC(=O)C(C)Sc1nnc(CSc2nc3nc(C)cc(C)n3n2)o1 (configuration not stated) | -7.77% | 
36 | CCCCNC(=O)C1CCC(CNS(=O)(=O)c2ccc(NC(C)=O)cc2)CC1 (configuration not stated) | -26.6% | 
37 | COc1cc(OC)nc(N/N=C(\c2ccccc2)c2ccncc2)n1 | -10.6% | 
38 | NC(=O)Nc1ccccc1C(=O)NCCc1ccccc1 | -3.92% | 
39 | O=C(N/N=C/c1ccc2c(c1)OCO2)c1ccc(Cn2cc([N+](=O)[O-])cn2)o1 | -8.13% | 
40 | CNC(=O)CN1C(=O)c2ccccc2S1(=O)=O | 0.566% | 
41 | COc1cccc(NC(=S)NC(=O)c2c(Cl)c(C)nn2C)c1 | -18.7% | 
42 | O=C(NNC1CC(=O)N(c2cccc(Cl)c2)C1=O)c1cccnc1 (configuration not stated) | -13.5% | 

Row | Structure (SMILES) | activity change, negative = inhibition | Potency
43 | COC(=O)Cc1ccc(NC(=S)NCc2ccccc2)cc1 |  | 20 µM (active)
44 | CCN1C(=O)/C(=C2/Sc3ccccc3N2CCCS(=O)(=O)O)SC1=S |  | 20 µM (active)
45 | COc1ccc(-c2nc3c(c4c2C[C@H](c2ccccc2)OC4)CN(C(=O)c2ccco2)CC3)c(C)c1 | -11.6% | 
46 | C=CCNC(=S)NNC(=O)COc1c(Cl)cc(Cl)cc1Cl | -21.2% | 
47 | Cc1cc([N+](=O)[O-])ccc1NC1CCCC1 | -16.1% | 
48 | Cc1nc2ccc(S(=O)(=O)NC(C(=O)N3CCCCCC3)C(C)C)cc2s1 (configuration not stated) | -2.12% | 
49 | Cc1ccc2nc(SCc3nnc(-c4ccccc4[N+](=O)[O-])o3)c(C#N)cc2c1 |  | 1 µM (active)
50 | CCOC(=O)c1nc(-c2ccc3c(c2)OCO3)[nH]c1C | -11.1% | 
51 | Cc1ccc(/C=N\n2c(-c3ccccc3)n[nH]c2=S)s1 |  | 11.2 µM (active)
52 | Cc1ccccc1NC(=S)Nc1cccc([N+](=O)[O-])c1 | -3.09% | 
53 | Cc1ccc(S(=O)(=O)Nc2ccc3ncccc3c2)cc1 | -6.64% | 
54 | Cc1c(Br)cc(C(=O)N2CCCCCC2)c(C)c1C |  | 14.1 µM (active)
55 | O=C(c1ccc(S(=O)(=O)N2CCOCC2)cc1)N1CCN(c2ccccc2)CC1 | -5.22% | 
56 | COc1ccc(CNC(=O)CCCn2nc(C)c([N+](=O)[O-])c2C)cc1 | -13.5% | 
57 | COCCCN(C(=S)Nc1c(C)cc(C)cc1C)C(C)c1ccncc1 (configuration not stated) | -0.352% | 
58 | CN(CC(=O)Nc1ccc(S(=O)(=O)N2CCCC2)cc1)Cc1ccc(Cl)c(Cl)c1 | -13.8% | 
59 | Cc1ccsc1C(=O)N/N=C/c1ccc([N+](=O)[O-])cc1 | -12.4% | 
60 | c1ccc(CSc2nnc(-c3ccco3)c(-c3ccco3)n2)cc1 |  | 4.47 µM (active)
61 | CCN(CC)C(=O)CSc1nc2ccccc2o1 | -23.4% | 
62 | COc1ccc(Nc2cc(C)nc(-n3nc(C)cc3C)n2)cc1 | -0.842% | 
